{"source": "PubChem BioAssay AID1159580", "about": "(chemical genetic matrix, 2015)", "test": "chemical genetic growth profiling, strain panel (AID 1159580);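 further: tested at 20 µM; growth read once vehicle control cultures reached saturation at 30 °C; 1 = growth at the plate median or of vehicle wells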", "conditions": "S. cerevisiae deletion strains, growth OD", "key": {"[1]": {"conditions": "locus YDL101C, strain DUN1, stronger effect = lower value"}, "[2]": {"conditions": "locus YHR030C, strain SLT2, stronger effect = lower value"}, "[3]": {"conditions": "locus YMR307W, strain GAS1, stronger effect = lower value"}}, "note": "Screen size: about 5,500 compounds; about 2,000 (36%) were called active. Another 18% or so got no clear call; they are omitted. The list shows a part of the results. Values without a mark were called inactive. No stated cut-off is given here; in the data, active means normalized growth mostly below about 0.91 (no sharp cut-off); inconclusive means no clear call, values can overlap the other calls; inactive means mostly above about 0.92.", "data": [{"smiles": "CSc1cc(-c2ccncc2)nc(-c2cccs2)c1", "values": [{"measurement": "normalized growth", "setting": "locus YAR019C, strain CDC15, stronger effect = lower value", "value": 0.953}, {"measurement": "normalized growth", "setting": "locus YBL105C, strain PKC1, stronger effect = lower value", "value": 0.964}, {"measurement": "normalized growth", "setting": "locus YBR135W, strain CKS1, stronger effect = lower value", "value": 0.957}, {"measurement": "normalized growth", "setting": "locus YBR136W, strain MEC1, stronger effect = lower value", "value": 0.961}, {"measurement": "normalized growth", "setting": "locus YBR160W, strain CDC28, stronger effect = lower value", "value": 0.952}, {"measurement": "normalized growth", "setting": "locus YDL017W, strain CDC7, stronger effect = lower value", "value": 0.959}, {"measurement": "normalized growth", "setting": "locus YDL028C, strain MPS1, stronger effect = lower value", "value": 0.965}, {"measurement": "normalized growth", "setting": "[1]", "value": 0.971}, {"measurement": "normalized growth", "setting": "locus YDL108W, strain KIN28, stronger effect = lower value", "value": 0.96}, {"measurement": "normalized growth", "setting": "locus YDL132W, strain cdc53, stronger effect = lower value", "value": 0.961}, {"measurement": "normalized growth", "setting": "locus YDL214C, strain PRR2, stronger effect = lower value", "value": 0.965}, {"measurement": "normalized growth", "setting": "locus YDR052C, strain DBF4, stronger effect = lower value", "value": 0.965}, {"measurement": "normalized growth", "setting": "locus YDR054C, strain cdc34, stronger effect = lower value", "value": 0.957}, {"measurement": "normalized growth", "setting": "locus YDR226W, strain ADK1, stronger effect = lower value", "value": 0.951}, {"measurement": "normalized growth", "setting": "locus YDR477W, strain SNF1, stronger effect = lower value", "value": 0.941}, {"measurement": "normalized growth", "setting": "locus YER123W, strain YCK3, stronger effect = lower value", "value": 0.928}, {"measurement": "normalized growth", "setting": "locus YER133W, strain GLC7, stronger effect = lower value", "value": 0.927}, {"measurement": "normalized growth", "setting": "locus YFL009W, strain cdc4, stronger effect = lower value", "value": 0.975}, {"measurement": "normalized growth", "setting": "locus YFL029C, strain CAK1, stronger effect = lower value", "value": 0.952}, {"measurement": "normalized growth", "setting": "locus YFR003C, strain YPI1, stronger effect = lower value", "value": 0.96}, {"measurement": "normalized growth", "setting": "locus YFR019W, strain FAB1, stronger effect = lower value", "value": 0.965}, {"measurement": "normalized growth", "setting": "locus YFR028C, strain CDC14, stronger effect = lower value", "value": 0.952}, {"measurement": "normalized growth", "setting": "locus YGR040W, strain KSS1, stronger effect = lower value", "value": 0.928}, {"measurement": "normalized growth", "setting": "locus YGR052W, strain FMP48, stronger effect = lower value", "value": 1.05}, {"measurement": "normalized growth", "setting": "locus YGR092W, strain DBF2, stronger effect = lower value", "value": 0.89}, {"measurement": "normalized growth", "setting": "[2]", "value": 1.03}, {"measurement": "normalized growth", "setting": "locus YHR079C, strain IRE1, stronger effect = lower value", "value": 0.953}, {"measurement": "normalized growth", "setting": "locus YHR082C, strain KSP1, stronger effect = lower value", "value": 1.02}, {"measurement": "normalized growth", "setting": "locus YHR205W, strain SCH9, stronger effect = lower value", "value": 0.997}, {"measurement": "normalized growth", "setting": "locus YIL147C, strain SLN1, stronger effect = lower value", "value": 0.962}, {"measurement": "normalized growth", "setting": "locus YJL095W, strain BCK1, stronger effect = lower value", "value": 0.982}, {"measurement": "normalized growth", "setting": "locus YJL128C, strain PBS2, stronger effect = lower value", "value": 0.963}, {"measurement": "normalized growth", "setting": "locus YJL157C, strain FAR1, stronger effect = lower value", "value": 0.938}, {"measurement": "normalized growth", "setting": "locus YJR016C, strain ILV3, stronger effect = lower value", "value": 0.985}, {"measurement": "normalized growth", "setting": "locus YJR066W, strain TOR1 (second series), stronger effect = lower value", "value": 0.95}, {"measurement": "normalized growth", "setting": "locus YJR066W, strain TOR1, stronger effect = lower value", "value": 0.993}, {"measurement": "normalized growth", "setting": "locus YKL048C, strain ELM1, stronger effect = lower value", "value": 0.966}, {"measurement": "normalized growth", "setting": "locus YKL067W, strain YNK1, stronger effect = lower value", "value": 0.951}, {"measurement": "normalized growth", "setting": "locus YKL101W, strain HSL1, stronger effect = lower value", "value": 0.961}, {"measurement": "normalized growth", "setting": "locus YKL193C, strain SDS22, stronger effect = lower value", "value": 0.958}, {"measurement": "normalized growth", "setting": "locus YKL203C, strain TOR2, stronger effect = lower value", "value": 1}, {"measurement": "normalized growth", "setting": "locus YLR113W, strain HOG1, stronger effect = lower value", "value": 0.92}, {"measurement": "normalized growth", "setting": "locus YLR133W, strain CKI1, stronger effect = lower value", "value": 0.962}, {"measurement": "normalized growth", "setting": "locus YLR403W, strain SFP1, stronger effect = lower value", "value": 1.01}, {"measurement": "normalized growth", "setting": "locus YML070W, strain DAK1, stronger effect = lower value", "value": 0.929}, {"measurement": "normalized growth", "setting": "locus YMR001C, strain CDC5, stronger effect = lower value", "value": 0.964}, {"measurement": "normalized growth", "setting": "locus YMR205C, strain PFK2 (second series), stronger effect = lower value", "value": 0.963}, {"measurement": "normalized growth", "setting": "locus YMR277W, strain FCP1, stronger effect = lower value", "value": 0.961}, {"measurement": "normalized growth", "setting": "locus YNL006W, strain LST8, stronger effect = lower value", "value": 0.969}, {"measurement": "normalized growth", "setting": "locus YNL020C, strain ARK1, stronger effect = lower value", "value": 0.954}, {"measurement": "normalized growth", "setting": "locus YNL161W, strain CBK1, stronger effect = lower value", "value": 0.952}, {"measurement": "normalized growth", "setting": "locus YNL183C, strain NPR1, stronger effect = lower value", "value": 0.97}, {"measurement": "normalized growth", "setting": "locus YNL207W, strain RIO2, stronger effect = lower value", "value": 0.945}, {"measurement": "normalized growth", "setting": "locus YNL222W, strain SSU72, stronger effect = lower value", "value": 0.951}, {"measurement": "normalized growth", "setting": "locus YNL307C, strain MCK1 (second series), stronger effect = lower value", "value": 0.952}, {"measurement": "normalized growth", "setting": "locus YOL078W, strain AVO1, stronger effect = lower value", "value": 0.96}, {"measurement": "normalized growth", "setting": "locus YOL136C, strain PFK27, stronger effect = lower value", "value": 0.956}, {"measurement": "normalized growth", "setting": "locus YOR061W, strain CKA2, stronger effect = lower value", "value": 0.963}, {"measurement": "normalized growth", "setting": "locus YOR119C, strain RIO1, stronger effect = lower value", "value": 0.984}, {"measurement": "normalized growth", "setting": "locus YOR231W, strain MKK1, stronger effect = lower value", "value": 0.921}, {"measurement": "normalized growth", "setting": "locus YOR329C, strain SCD5, stronger effect = lower value", "value": 0.966}, {"measurement": "normalized growth", "setting": "locus YPL031C, strain PHO85, stronger effect = lower value", "value": 0.927}, {"measurement": "normalized growth", "setting": "locus YPL153C, strain RAD53, stronger effect = lower value", "value": 0.925}, {"measurement": "normalized growth", "setting": "locus YPL204W, strain HRR25, stronger effect = lower value", "value": 0.951}, {"measurement": "normalized growth", "setting": "locus YPL209C, strain IPL1, stronger effect = lower value", "value": 0.954}, {"measurement": "normalized growth", "setting": "locus YPL256C, strain CLN2, stronger effect = lower value", "value": 0.939}, {"measurement": "normalized growth", "setting": "locus YPR025C, strain CCL1, stronger effect = lower value", "value": 0.963}, {"measurement": "normalized growth", "setting": "locus YPR106W, strain ISR1, stronger effect = lower value", "value": 0.959}, {"measurement": "normalized growth", "setting": "locus YPR111W, strain DBF20, stronger effect = lower value", "value": 0.947}, {"measurement": "normalized growth", "setting": "strain NNK1, stronger effect = lower value", "value": 0.965}, {"measurement": "normalized growth", "setting": "strain TSCII, stronger effect = lower value", "value": 0.951}]}, {"smiles": "CSc1c(C#N)c(-c2cccs2)nn1C", "values": [{"measurement": "normalized growth", "setting": "locus YAL013W, strain DEP1, stronger effect = lower value", "value": 0.934}, {"measurement": "normalized growth", "setting": "locus YBR229C, strain ROT2, stronger effect = lower value", "value": 0.935}, {"measurement": "normalized growth", "setting": "[1]", "value": 0.934}, {"measurement": "normalized growth", "setting": "locus YDR150W, strain NUM1, stronger effect = lower value", "value": 0.86}, {"measurement": "normalized growth", "setting": "locus YEL061C, strain CIN8, stronger effect = lower value", "value": 0.924}, {"measurement": "normalized growth", "setting": "locus YGR078C, strain PAC10, stronger effect = lower value", "value": "0.913 (active)"}, {"measurement": "normalized growth", "setting": "[2]", "value": "0.505 (active)"}, {"measurement": "normalized growth", "setting": "locus YHR087W, strain rtc3, stronger effect = lower value", "value": "0.898 (active)"}, {"measurement": "normalized growth", "setting": "locus YJL187C, strain SWE1, stronger effect = lower value", "value": 1.02}, {"measurement": "normalized growth", "setting": "locus YJR043C, strain POL32, stronger effect = lower value", "value": 0.978}, {"measurement": "normalized growth", "setting": "locus YJR075W, strain HOC1, stronger effect = lower value", "value": "0.89 (active)"}, {"measurement": "normalized growth", "setting": "locus YLR039C, strain RIC1, stronger effect = lower value", "value": 0.87}, {"measurement": "normalized growth", "setting": "locus YLR058C, strain SHM2 (second series), stronger effect = lower value", "value": "0.92 (active)"}, {"measurement": "normalized growth", "setting": "locus YLR085C, strain ARP6, stronger effect = lower value", "value": 0.784}, {"measurement": "normalized growth", "setting": "locus YLR262C, strain YPT6, stronger effect = lower value", "value": 0.879}, {"measurement": "normalized growth", "setting": "locus YML094W, strain GIM5, stronger effect = lower value", "value": 0.911}, {"measurement": "normalized growth", "setting": "locus YMR219W, strain ESC1, stronger effect = lower value", "value": 0.945}, {"measurement": "normalized growth", "setting": "locus YMR263W, strain SAP30, stronger effect = lower value", "value": 0.949}, {"measurement": "normalized growth", "setting": "[3]", "value": 0.983}, {"measurement": "normalized growth", "setting": "locus YNL153C, strain GIM3, stronger effect = lower value", "value": 0.959}, {"measurement": "normalized growth", "setting": "locus YNL298W, strain CLA4 (second series), stronger effect = lower value", "value": "0.804 (active)"}, {"measurement": "normalized growth", "setting": "locus YNL322C, strain KRE1, stronger effect = lower value", "value": "0.931 (active)"}, {"measurement": "normalized growth", "setting": "locus YNR030W, strain Alg12, stronger effect = lower value", "value": "0.859 (active)"}, {"measurement": "normalized growth", "setting": "locus YPL055C, strain LGE1, stronger effect = lower value", "value": 0.917}, {"measurement": "normalized growth", "setting": "locus YPL241C, strain CIN2, stronger effect = lower value", "value": 0.886}, {"measurement": "normalized growth", "setting": "locus YPR135W, strain CTF4, stronger effect = lower value", "value": "0.509 (active)"}]}, {"smiles": "NCC(CP(=O)(O)O)c1ccc(Cl)cc1", "note": "(stereo not drawn)", "values": [{"measurement": "normalized growth", "setting": "locus YAL040C, strain CLN3, stronger effect = lower value", "value": 1.04}, {"measurement": "normalized growth", "setting": "locus YCL061C, strain MRC1 (second series), stronger effect = lower value", "value": 0.978}, {"measurement": "normalized growth", "setting": "locus YDR363W, strain ESC2, stronger effect = lower value", "value": 0.99}, {"measurement": "normalized growth", "setting": "locus YER002W, strain NOP16, stronger effect = lower value", "value": 0.991}, {"measurement": "normalized growth", "setting": "locus YGR229C, strain SMI1, stronger effect = lower value", "value": 0.963}, {"measurement": "normalized growth", "setting": "[3]", "value": 0.995}, {"measurement": "normalized growth", "setting": "locus YNL128W, strain TEP1, stronger effect = lower value", "value": 0.987}, {"measurement": "normalized growth", "setting": "locus YNL175C, strain NOP13, stronger effect = lower value", "value": 0.986}, {"measurement": "normalized growth", "setting": "locus YNL197C, strain WHI3, stronger effect = lower value", "value": 0.998}, {"measurement": "normalized growth", "setting": "locus YNL224C, strain SQS1, stronger effect = lower value", "value": 1}, {"measurement": "normalized growth", "setting": "locus YOR083W, strain WHI5 (second series), stronger effect = lower value", "value": 0.98}]}]}
